Test results from the supplement of paper PMC4166925.
± gives the standard deviation of the averaged measurements. Whole data set: some 33,000 sequences, median “E-score (dimensionless, -0.5 to 0.5)” near -0.046, cut for the highest 2% near 0.36. Only a selection was taken, and the highest values are over-represented in it overall.
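Also: protein at 200 nM in PBS on universal double-stranded arrays.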

The sequences below were run on T1, SpTbr T-box DNA-binding domain (GST fusion) (assay: PBM E-score of 8-mer (E-score (dimensionless, -0.5 to 0.5)); Tbr is Tbrain of the sea star Patiria miniata (Pm) or the sea urchin Strongylocentrotus purpuratus (Sp); higher = stronger binding preference). Conditions: the construct has about 5 more residues each side.
T1 sequence: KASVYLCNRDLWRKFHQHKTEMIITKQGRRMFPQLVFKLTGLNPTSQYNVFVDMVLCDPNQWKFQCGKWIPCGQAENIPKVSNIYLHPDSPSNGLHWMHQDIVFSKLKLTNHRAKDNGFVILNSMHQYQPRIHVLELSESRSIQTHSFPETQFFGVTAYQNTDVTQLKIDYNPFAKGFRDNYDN
Experimental: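 Universal protein-binding microarray (Agilent AMADID 016060, 60-bp probes with a 35-bp variable region) incubated with 200 nM GST-fused Strongylocentrotus purpuratus Tbr T-box DNA-binding domain (residues 362-554) in PBS pH 7.5. Scored for every ungapped 8-mer (given with its reverse complement) as E-score (range -0.5 to 0.5; >0.45 counts as bound) and Z-score of median probe intensity. Two replicate arrays (datasets 1 and 2).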
With CGCACCCG the “PBM E-score of 8-mer” value was 0.267 ± 0.054. In the case of GGGTGTTA, the “PBM E-score of 8-mer” value is reported as 0.463 ± 0.0026. CGGCCAAA was tested, and the “PBM E-score of 8-mer” value was -0.0415 ± 0.0054. GGTGTAAA was tested, and the “PBM E-score of 8-mer” value was 0.436 ± 0.012. GCGTGTGA was tested, and the “PBM E-score of 8-mer” value was 0.399 ± 0.0074. For GGTGATAA, the “PBM E-score of 8-mer” value was 0.37553 ± 0.00031. AGATGTTC was tested, and the “PBM E-score of 8-mer” value was 0.0355 ± 0.018. In the case of CGTGTGAG, the “PBM E-score of 8-mer” value is reported as 0.4011 ± 0.0033. With GTGTGGAA the “PBM E-score of 8-mer” value was 0.3848 ± 0.0012. ACGGTGAC was tested, and the “PBM E-score of 8-mer” value was 0.284 ± 0.0089. TAGGCGAA was tested, and the “PBM E-score of 8-mer” value was 0.0827 ± 0.01. In the case of AGTTAGCA, the “PBM E-score of 8-mer” value is reported as 0.284 ± 0.045. For AATACTGG, the “PBM E-score of 8-mer” value was -0.329 ± 0.041. CAGACTCA was tested, and the “PBM E-score of 8-mer” value was -0.0949 ± 0.051. In the case of AAAGCGCT, the “PBM E-score of 8-mer” value is reported as 0.0608 ± 0.028. With CACAAGTG the “PBM E-score of 8-mer” value was 0.38 ± 0.016. With ATCGCAAA the “PBM E-score of 8-mer” value was 0.0887 ± 0.0029. In the case of CGTGTGAA, the “PBM E-score of 8-mer” value is reported as 0.4643 ± 0.0031. GCCGTTTA was tested, and the “PBM E-score of 8-mer” value was 0.0646 ± 0.08. With AAGAGTAT the “PBM E-score of 8-mer” value was -0.163 ± 0.024. For ACACACGA, the “PBM E-score of 8-mer” value was -0.00198 ± 0.078. GACACATA was tested, and the “PBM E-score of 8-mer” value was 0.359 ± 0.005. With CTCGGGAC the “PBM E-score of 8-mer” value was -0.118 ± 0.062. For GATGTCAC, the “PBM E-score of 8-mer” value was 0.296 ± 0.023. For CCAACACA, the “PBM E-score of 8-mer” value was 0.299 ± 0.017. For ATGCGTGA, the “PBM E-score of 8-mer” value was 0.374 ± 0.0053. GCTACTAC was tested, and the “PBM E-score of 8-mer” value was 0.013 ± 0.035. For ACAATTCA, the “PBM E-score of 8-mer” value was 0.163 ± 0.069. For GCTAACAC, the “PBM E-score of 8-mer” value was 0.417 ± 0.0044. For GCGTCGAC, the “PBM E-score of 8-mer” value was 0.114 ± 0.082. GATCGCAA was tested, and the “PBM E-score of 8-mer” value was 0.2797 ± 0.00053. For ACACTTAG, the “PBM E-score of 8-mer” value was 0.383 ± 0.038. With GATGTCCA the “PBM E-score of 8-mer” value was -0.22 ± 0.056. In the case of AGTTGCGG, the “PBM E-score of 8-mer” value is reported as 0.126 ± 0.029. In the case of ACCGACAA, the “PBM E-score of 8-mer” value is reported as -0.0797 ± 0.034. With GAGTGCCA the “PBM E-score of 8-mer” value was 0.20475 ± 0.00018. GGTTGTCA was tested, and the “PBM E-score of 8-mer” value was 0.338 ± 0.0013. In the case of AGCACTTG, the “PBM E-score of 8-mer” value is reported as 0.168 ± 0.018. With ACACCACA the “PBM E-score of 8-mer” value was 0.364 ± 0.017. In the case of CCACACCC, the “PBM E-score of 8-mer” value is reported as 0.414 ± 0.024. In the case of GATCGGAC, the “PBM E-score of 8-mer” value is reported as -0.287 ± 0.013. GCACCCGC was tested, and the “PBM E-score of 8-mer” value was 0.305 ± 0.035. With AGGCGTTG the “PBM E-score of 8-mer” value was 0.355 ± 0.0053. With GGTCGATA the “PBM E-score of 8-mer” value was 0.0927 ± 0.012. With ATAGGCTG the “PBM E-score of 8-mer” value was 0.0188 ± 0.056. CCGATCAA was tested, and the “PBM E-score of 8-mer” value was 0.0887 ± 0.014. For AACACATA, the “PBM E-score of 8-mer” value was 0.345 ± 0.029. With GTATGCAC the “PBM E-score of 8-mer” value was 0.0616 ± 0.043. For AGGTGATC, the “PBM E-score of 8-mer” value was 0.116 ± 0.085. For GATAACAA, the “PBM E-score of 8-mer” value was 0.27 ± 0.027. With AGAGTGAC the “PBM E-score of 8-mer” value was 0.145 ± 0.013. With ACTCTTTA the “PBM E-score of 8-mer” value was 0.0329 ± 0.022. With AGTTAGCG the “PBM E-score of 8-mer” value was 0.304 ± 0.0085. With CGTGTGTA the “PBM E-score of 8-mer” value was 0.096 ± 0.044. For AACCTCTG, the “PBM E-score of 8-mer” value was -0.137 ± 0.075. For GACCTCTC, the “PBM E-score of 8-mer” value was -0.153 ± 0.016. With GTTGACCA the “PBM E-score of 8-mer” value was 0.142 ± 0.036. With AGGTGGCA the “PBM E-score of 8-mer” value was 0.432 ± 0.015. ACACCTTG was tested, and the “PBM E-score of 8-mer” value was 0.4831 ± 0.0013. For GCACACAC, the “PBM E-score of 8-mer” value was 0.294 ± 0.035. With GTCCACAC the “PBM E-score of 8-mer” value was 0.385 ± 0.0075. With ACTTGACT the “PBM E-score of 8-mer” value was 0.0832 ± 0.1. For TCACCTAA, the “PBM E-score of 8-mer” value was 0.301 ± 0.018. For CTCGCGCA, the “PBM E-score of 8-mer” value was 0.248 ± 0.021. CGACCTGC was tested, and the “PBM E-score of 8-mer” value was 0.177 ± 0.026. In the case of CACCTTCC, the “PBM E-score of 8-mer” value is reported as 0.401 ± 0.014. With AGTGCTAG the “PBM E-score of 8-mer” value was 0.265 ± 0.049. AGCAACAG was tested, and the “PBM E-score of 8-mer” value was -0.0121 ± 0.0042. In the case of CACCTGAA, the “PBM E-score of 8-mer” value is reported as 0.29 ± 0.0089. ATAGCCGG was tested, and the “PBM E-score of 8-mer” value was -0.203 ± 0.015. ACTGATGG was tested, and the “PBM E-score of 8-mer” value was -0.00902 ± 0.051. AGTAATCG was tested, and the “PBM E-score of 8-mer” value was 0.087 ± 0.023. In the case of ACTGGGCT, the “PBM E-score of 8-mer” value is reported as -0.25 ± 0.058. In the case of CATCGCAA, the “PBM E-score of 8-mer” value is reported as -0.03 ± 0.019. For ACTCGACA, the “PBM E-score of 8-mer” value was 0.24 ± 0.029. ATGTGGGA was tested, and the “PBM E-score of 8-mer” value was 0.234 ± 0.041. For GCTGAGAA, the “PBM E-score of 8-mer” value was 0.26 ± 0.048. With CGTTAGGA the “PBM E-score of 8-mer” value was -0.0398 ± 0.0099. For CATTCACG, the “PBM E-score of 8-mer” value was 0.238 ± 0.024. For GAGTGCGA, the “PBM E-score of 8-mer” value was 0.411 ± 0.021. In the case of ATTATAGG, the “PBM E-score of 8-mer” value is reported as -0.255 ± 0.027. CGTGCGGA was tested, and the “PBM E-score of 8-mer” value was 0.147 ± 0.028. In the case of CAGTGCGG, the “PBM E-score of 8-mer” value is reported as 0.107 ± 0.0036. In the case of AGTCCAGG, the “PBM E-score of 8-mer” value is reported as -0.396 ± 0.039. For CTCACATA, the “PBM E-score of 8-mer” value was 0.157 ± 0.034. With CAGGCGTC the “PBM E-score of 8-mer” value was 0.236 ± 0.056.
